PubChem BioAssay (NCATS)
Inconclusive results are not listed. The source made the active and inactive calls. The call rests on the fitted dose curve; in most records, active means well fitted curve in the direction sought with a large enough effect; inconclusive means small, poorly fitted or top-dose-only effect, or another doubt; inactive means no such curve, though single readings can be large; an effect the other way counts as inactive or inconclusive.

Experiments:
[1] = Quantitative High-Throughput drug screen in 47 multiple myeloma cell lines against the NCATS MIPE library collection: JIM3_ECACC cell viability assay (AID 1918963; further: nearly all actives have a fitted effect of over 35% in size)
Method in brief: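 CellTiter-Glo luminescence (ATP) after 48 h compound exposure, 37C/5% CO2; 500 cells/well; MIPE 4.0 approved/investigational drugs pinned in; DMSO = 100%, media only = 0% viability.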

[2] = Quantitative High-Throughput drug screen in 47 multiple myeloma cell lines against the NCATS MIPE library collection: JIM1_ECACC cell viability assay (AID 1918964)
Method in brief: (§1)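 Primary qHTS used for cherry-picking: cells at 500/well, library compounds for 48 h (37C, 5% CO2), luminescent ATP assay.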

[3] = Quantitative High-Throughput drug screen in 47 multiple myeloma cell lines against the NCATS MIPE library collection: INA6_PLB cell viability assay (AID 1918965; further: nearly all actives have a fitted effect of over 55% in size)
Method in brief: (§2)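 Myeloma cells (500 per well) were exposed to MIPE 4.0 compounds by pin transfer and incubated 48 hours at 37C, 5% CO2. Viability was read as ATP by CellTiter-Glo luminescence, normalised to DMSO (100%) and media-only (0%) wells.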

[4] = Quantitative High-Throughput drug screen in 47 multiple myeloma cell lines against the NCATS MIPE library collection: JJN3_DSMZ cell viability assay (AID 1918966; further: nearly all actives have a fitted effect of over 50% in size)
Method in brief: as §1

[5] = Quantitative High-Throughput drug screen in 47 multiple myeloma cell lines against the NCATS MIPE library collection: H1112_PLB cell viability assay (AID 1918967; further: nearly all actives have a fitted effect of over 30% in size)
Method in brief: as §1

[6] = Quantitative High-Throughput drug screen in 47 multiple myeloma cell lines against the NCATS MIPE library collection: Karpas25_ECACC cell viability assay (AID 1918968; further: nearly all actives have a fitted effect of over 35% in size)
Method in brief: as §1

[7] = Quantitative High-Throughput drug screen in 47 multiple myeloma cell lines against the NCATS MIPE library collection: KMS27_JCRB cell viability assay (AID 1918970); further: nearly all actives have a fitted effect of over 30% in size
Method in brief: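 Myeloma cells (500 per well) were exposed to MIPE 4.0 compounds for 48 h at 37 °C, 5% CO2; viability was read as ATP luminescence with CellTiter-Glo, normalized to DMSO-only (100%) and media-only (0%) wells.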

[8] = Quantitative High-Throughput drug screen in 47 multiple myeloma cell lines against the NCATS MIPE library collection: KMS12BM_JCRB cell viability assay (AID 1918971); further: nearly all actives have a fitted effect of over 35% in size
Method in brief: (§3)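 Viability readout: CellTiter-Glo luminescence following 5 min room-temperature incubation with reagent. Prior exposure: 48 h, 37C, humidified 5% CO2, 500 cells per well.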

[9] = Quantitative High-Throughput drug screen in 47 multiple myeloma cell lines against the NCATS MIPE library collection: KMS12PE_JCRB cell viability assay (AID 1918972); further: nearly all actives have a fitted effect of over 30% in size
Method in brief: as §2

[10] = Quantitative High-Throughput drug screen in 47 multiple myeloma cell lines against the NCATS MIPE library collection: KMS20_JCRB cell viability assay (AID 1918973); further: nearly all actives have a fitted effect of over 45% in size
Method in brief: as §1

[11] = Quantitative High-Throughput drug screen in 47 multiple myeloma cell lines against the NCATS MIPE library collection: KMS21BM_JCRB cell viability assay (AID 1918974); details: ATP luminescence, 48 h; viability: at 45.8 µM (top of the series) unless noted
Method in brief: as §1

[12] = Quantitative High-Throughput drug screen in 47 multiple myeloma cell lines against the NCATS MIPE library collection: KMS26_JCRB cell viability assay (AID 1918975); further: nearly all actives have a fitted effect of over 45% in size
Method in brief: as §3

[13] = Quantitative High-Throughput drug screen in 47 multiple myeloma cell lines against the NCATS MIPE library collection: MMM1_PLB cell viability assay (AID 1918976); further: nearly all actives have a fitted effect of over 35% in size
Method in brief: (§4)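 Myeloma cells (500/well) treated with MIPE 4.0 compounds for 48 h at 37 °C, 5% CO2. Viability read as ATP via CellTiter-Glo luminescence after 5 min at RT; DMSO-only wells = 100%, media-only = 0% viability.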

[14] = Quantitative High-Throughput drug screen in 47 multiple myeloma cell lines against the NCATS MIPE library collection: MOLP8_DSMZ cell viability assay (AID 1918977); further: nearly all actives have a fitted effect of over 45% in size
Method in brief: as §4

[15] = Quantitative High-Throughput drug screen in 47 multiple myeloma cell lines against the NCATS MIPE library collection: NCIH929_DSMZ cell viability assay (AID 1918978); further: nearly all actives have a fitted effect of over 35% in size
Method in brief: as §4

[16] = Quantitative High-Throughput drug screen in 47 multiple myeloma cell lines against the NCATS MIPE library collection: OCIMY1_PLB cell viability assay (AID 1918979); further: nearly all actives have a fitted effect of over 35% in size
Method in brief: as §4

[17] = Quantitative High-Throughput drug screen in 47 multiple myeloma cell lines against the NCATS MIPE library collection: MM1S_ATCC cell viability assay (AID 1918980); further: nearly all actives have a fitted effect of over 45% in size
Method in brief: as §4

[18] = Quantitative High-Throughput drug screen in 47 multiple myeloma cell lines against the NCATS MIPE library collection: MM1R_ATCC cell viability assay (AID 1918981); further: nearly all actives have a fitted effect of over 35% in size
Method in brief: as §4

[19] = Quantitative High-Throughput drug screen in 47 multiple myeloma cell lines against the NCATS MIPE library collection: LP1_DSMZ cell viability assay (AID 1918982); further: nearly all actives have a fitted effect of over 35% in size
Method in brief: as §4

[20] = Quantitative High-Throughput drug screen in 47 multiple myeloma cell lines against the NCATS MIPE library collection: KMS28PE_JCRB cell viability assay (AID 1918983); further: nearly all actives have a fitted effect of over 35% in size
Method in brief: as §4

Measured: Potency
Potency means the concentration at half of the fitted maximal effect.

O=C(c1ccc(Nc2nccc(-c3cc4ccccc4s3)n2)cc1)N1CCC(N2CCCC2)CC1
active: [1] 3.72 µM | [2] 4.69 µM | [3] 1660 nM | [4] 16.6 µM | [5] 7.43 µM | [6] 4180 nM | [7] 4180 nM | [8] 13.2 µM | [9] 1870 nM | [10] 1320 nM | [11] 5260 nM | [12] 16.6 µM | [13] 20.9 µM | [14] 13.2 µM | [15] 5.9 µM | [16] 20.9 µM | [17] 20.9 µM | [18] 16.6 µM | [19] 20.9 µM | [20] 16.6 µM

Nc1ncnc2c1c(-c1cnc3[nH]ccc3c1)nn2C1CCCC1
active: [1] 4.69 µM | [2] 0.526 µM | [3] 209 nM | [4] 2.35 µM | [5] 6.62 µM | [6] 209 nM | [7] 209 nM | [8] 0.743 µM | [9] 935 nM | [10] 83.3 nM | [11] 1050 nM | [12] 10.5 µM | [13] 0.187 µM | [14] 0.105 µM | [15] 0.235 µM | [16] 1.87 µM | [17] 2.96 µM | [18] 2.09 µM | [19] 0.148 µM | [20] 1.87 µM

CN(C)CC=CC(=O)Nc1cc2c(Nc3ccc(F)c(Cl)c3)ncnc2cc1O[C@H]1CCOC1
active: [1] 8.33 µM | [2] 2.96 µM | [3] 2090 nM | [4] 4.69 µM | [5] 5.9 µM | [6] 1320 nM | [7] 2640 nM | [8] 16.6 µM | [9] 1180 nM | [10] 2090 nM | [11] 166 nM | [12] 6.62 µM | [13] 20.9 µM | [14] 18.7 µM | [15] 5.26 µM | [16] 16.6 µM | [17] 5.9 µM | [18] 13.2 µM

CCN(CC)CCNC(=O)c1ccc2nc(-c3ccccc3)c(-c3ccc(CN4CCC(n5c(=O)[nH]c6ccccc65)CC4)cc3)nc2c1
active: [1] 0.935 µM | [2] 0.833 µM | [3] 296 nM | [4] 20.9 µM | [5] 0.833 µM | [6] 332 nM | [7] 418 nM | [8] 16.6 µM | [9] 833 nM | [10] 296 nM | [11] 1180 nM | [12] 14.8 µM | [13] 26.4 µM | [14] 16.6 µM | [15] 0.743 µM | [16] 20.9 µM | [17] 8.33 µM | [18] 20.9 µM | [19] 18.7 µM | [20] 23.5 µM

COC(=O)[C@]12CCC(C)(C)C[C@@H]1[C@@H]1C(=O)C=C3[C@@]4(C)C=C(C#N)C(=O)C(C)(C)[C@@H]4CC[C@@]3(C)[C@]1(C)CC2
active: [1] 0.166 µM | [2] 0.418 µM | [3] 59 nM | [4] 0.526 µM | [5] 0.418 µM | [6] 209 nM | [7] 526 nM | [8] 0.526 µM | [9] 662 nM | [10] 296 nM | [11] 74.3 nM | [12] 0.209 µM | [13] 1.32 µM | [14] 0.209 µM | [15] 0.235 µM | [16] 0.743 µM | [17] 0.418 µM | [18] 0.264 µM | [19] 0.743 µM | [20] 0.526 µM

NC(=O)Nc1cc(-c2cccc(F)c2)sc1C(=O)N[C@H]1CCCNC1
active: [1] 0.469 µM | [2] 0.105 µM | [3] 59 nM | [4] 1.32 µM | [5] 1.48 µM | [6] 590 nM | [7] 590 nM | [8] 0.662 µM | [9] 469 nM | [10] 662 nM | [11] 235 nM | [13] 4.69 µM | [14] 0.118 µM | [15] 2.64 µM | [16] 4.69 µM | [17] 0.132 µM | [18] 0.148 µM

CN(c1ncccc1CNc1nc(Nc2ccc3c(c2)CC(=O)N3)ncc1C(F)(F)F)S(C)(=O)=O
active: [1] 5.9 µM | [2] 3.32 µM | [3] 2640 nM | [4] 2.64 µM | [5] 5.9 µM | [6] 3320 nM | [7] 2640 nM | [8] 9.35 µM | [9] 8330 nM | [10] 3320 nM | [12] 7.43 µM | [13] 7.43 µM | [14] 4.18 µM | [15] 2.96 µM | [16] 13.2 µM | [17] 6.62 µM | [18] 6.62 µM | [19] 8.33 µM

C=CC(=O)Nc1cc2c(Nc3ccc(F)c(Cl)c3)ncnc2cc1C#CC(C)(C)N1CCN(C)CC1
active: [1] 1.66 µM | [2] 1.05 µM | [3] 418 nM | [4] 5.26 µM | [5] 1.87 µM | [6] 526 nM | [7] 833 nM | [8] 0.332 µM | [9] 833 nM | [10] 296 nM | [11] 332 nM | [12] 1.66 µM | [13] 5.26 µM | [14] 1.05 µM | [15] 0.833 µM | [17] 2.09 µM | [18] 1.32 µM | [19] 9.35 µM | [20] 0.833 µM
